# VLA-4 allo ag – allosterically activates the human VLA-4 integrin | Jurkat cells, LDV-FITC binding, flow cytometry | activation, % at 10 µM (by protocol) | 24,000 tested, under 10 active;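 active = fluorescent ligand binding to cells raised by more than 40% of the manganese-induced maximum; inconclusive = compound's own fluorescence above 85% of the ligand control signal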;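 note: 0% = ligand binding without compound and 100% = manganese-stimulated maximal binding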
# FPR ligand – human FPR ligand, with FPRL1 counter-screen | P21462 | FPR-expressing cells, fluorescent ligand binding, flow cytometry | inhibition, % (no concentration beside the values) | 24,000 compounds, 0.74% hits;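 note: 0% = buffer wells and 100% = receptor blocker peptide wells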
# Jurkat autofluor – counter-screen for VLA-4 integrin: compound autofluorescence in Jurkat cells. flow cytometry; hits give high values; 1 = vehicle-only cell background. fluorescence ratio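 (tested at 10 µM compound in the well)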. 24,000 compounds, 0.61% hits;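 active = fluorescence ratio above 2.44, which is 1 plus 3 SD of all ratios; inconclusive = signal too bright to measure linearly, ratio around 10 or more; inactive = fluorescence ratio below 2.44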;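 note: green fluorescence of cells measured with 488 nm excitation and 530 nm emission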
# VLA-4 antagonist – inhibitors of LDV-FITC ligand binding to Mn2+-activated human VLA-4 integrin; P13612; Jurkat cells, LDV-FITC binding with Mn2+, flow cytometry; 100% = Mn2+-driven binding gain fully reversed; inhibition, % at 10 µM (by protocol); 24,000 compounds, 0.2% hits; AID 529;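 active = inhibition above 50%; inconclusive = compound itself fluorescent, judged against control cell fluorescence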;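 note: 0% = Mn2+ stimulated cells lacking compound and 100% = ligand binding without Mn2+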
# FPRL1 ligand – binds the human formylpeptide receptor-like-1 FPRL1; P25090; FPRL1-expressing cells, fluorescent ligand binding inhibition, flow cytometry; inhibition, % (no concentration beside the values); 24,000 compounds, 0.3% hits; AID 441;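 note: 0% = buffer alone and 100% = receptor blocker peptide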
# Target sequence (P25090 whole entry, looked up): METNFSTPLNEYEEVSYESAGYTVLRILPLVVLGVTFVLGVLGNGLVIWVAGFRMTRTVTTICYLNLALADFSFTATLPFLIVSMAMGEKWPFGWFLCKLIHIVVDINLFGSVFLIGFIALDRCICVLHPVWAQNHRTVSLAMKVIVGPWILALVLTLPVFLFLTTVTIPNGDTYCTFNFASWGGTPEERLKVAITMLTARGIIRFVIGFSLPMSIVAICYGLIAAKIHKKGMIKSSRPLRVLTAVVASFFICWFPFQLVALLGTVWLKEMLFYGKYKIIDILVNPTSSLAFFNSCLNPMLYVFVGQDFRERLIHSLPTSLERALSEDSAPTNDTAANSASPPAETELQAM
# An asterisk follows results filed as active; ? = inconclusive; · = no result given. Rows were chosen to be rich in hits. Some 1.4% of all compounds tested hit in one or more screens of this group. Cut-off read from the data, not from the text of the source, unless noted: active = inhibition above about 30%; inconclusive = no clear call, values can overlap the other calls; inactive = below that.
SMILES,VLA-4 allo ag,FPR ligand,Jurkat autofluor,VLA-4 antagonist,FPRL1 ligand
COc1ccc(/C(O)=C2\C(=O)C(=O)N(CCN(C)C)C2c2cccc(OC)c2OC)cc1 (stereo not given),·,-17.3,·,·,-12.8
CC1CCN(CCCNC(=O)c2coc3nc4ccccc4nc23)CC1,?,-1.7,2.36,?,-4.2
O=C(NCC12CC3CC(CC(C3)C1)C2)c1cc2n(n1)C(C(F)(F)F)CC(c1ccco1)N2 (stereo not given),?,6.8,3.52*,?,-12.5
CC(C)c1cc(C(=O)Nc2cccc(Cl)c2)no1,0.0,-1.2,1.05,7.0,3.1
COc1cccc(C2C(C(=O)c3cc4ccccc4o3)=C(O)C(=O)N2c2cc(C)on2)c1OC (stereo not given),·,53.9*,·,·,1.8
CCOC(=O)c1cnc2nc[nH]n2c1=O,-1.0,-6.5,1,-11.0,0.6
O=C(O)CCCNS(=O)(=O)c1ccc(NCc2ccccc2)c(C(=O)O)c1,0.0,4.7,1.03,-11.0,4.2
NC(=O)c1oc2ccccc2c1NC(=O)c1nc2ccccc2s1,?,-4.1,5.39*,?,3.3
COC(=O)c1ccc(C2/C(=C(/O)c3ccc(OC)cc3)C(=O)C(=O)N2Cc2ccco2)cc1 (stereo not given),·,37.6*,·,·,5.0
CCN(CC)c1ccc2c(c1)CCCN2,?,-9.2,4.49*,?,-23.0
Cc1ccc(/C(O)=C2\C(=O)C(=O)N(CC(C)O)C2c2cccc(F)c2)cc1 (stereo not given),·,-4.9,·,·,-1.7
COC(=O)c1ccccc1NC(=O)C12CCC(C)(C(=O)O1)C2(C)C (stereo not given),0.0,-3.5,0.95,-7.5,-4.6
COCCCN1C(=O)C(O)=C(C(=O)c2ccco2)C1c1ccc(Br)cc1 (stereo not given),4.0,47.6*,1.02,-10.0,-4.5
CCOC(=O)c1cc2c(=O)n3cccc(C)c3nc2n(Cc2ccco2)c1=NC(=O)c1cccnc1,?,0.2,5.54*,?,-6.7
CN(C)c1ccc(/C=c2\sc3nc(-c4ccccc4)nn3c2=O)cc1,?,·,8.23*,?,·
COc1ccc(NC(=O)C2CCCN(S(=O)(=O)c3cccc4cccnc34)C2)c(OC)c1 (stereo not given),-5.0,1.7,1.08,12.0,-2.7
COc1cccc(C2C(C(=O)c3cccs3)=C(O)C(=O)N2c2cc(C)on2)c1 (stereo not given),·,12.1,·,·,5.3
COc1cc(N2C(=O)NC3CC2(C)Oc2ccc(Br)cc23)cc(OC)c1OC (stereo not given),-13.0,0.5,1.05,-14.0,-10.5
CCCCNC(=O)Nc1ccnn1C1CCCCC1,4.0,-1.9,0.98,-14.0,-3.1
Cc1ccc(CCNC(=O)c2coc3nc4ccccc4nc23)cc1,?,-2.8,4.18*,?,-7.1
Cc1[nH]n2c(=O)c3c(nc2c1-c1ccccc1)CCCC3,·,10.8,·,·,-0.3
COCCCN1C(=O)C(O)=C(C(=O)c2ccco2)C1c1cccc(Br)c1 (stereo not given),·,70.4*,·,·,-6.8
Cn1c(=O)n(CCc2ccccc2)c(=O)c2c1nc1n2CCN1c1ccccc1,5.0,-4.2,1.11,11.0,-0.7
CC(C)c1ccc(-c2nc(N3CCCCC3)[nH]c(=O)c2C#N)cc1,11.5,-27.0,1.03,-29.0,-6.3
Oc1[nH]c2ccccc2c1/C=N/c1nccs1,?,-3.6,9.62*,?,-12.3
SMILES,VLA-4 allo ag,FPR ligand,Jurkat autofluor,VLA-4 antagonist,FPRL1 ligand
COc1ccccc1C1/C(=C(/O)c2ccccc2)C(=O)C(=O)N1CCO (stereo not given),5.0,50.7*,0.95,46.0,-1.8
Oc1[nH]c2ccccc2c1C=NCC1CCCO1 (stereo not given),0.0,-1.1,1.02,8.0,7.6
CCCCOc1ccccc1NC(=O)CSc1nnnn1C(C)(C)C,1.0,2.8,0.98,-5.0,-1.5
CCOc1ccccc1NC(=O)CSc1nccn1-c1ccccc1,-4.0,44.1*,0.97,28.0,36.6*
CCOC(=O)N1CCC(Nc2nc3ccccc3n3nnnc23)CC1,?,-12.4,7.98*,?,-3.7
COC(=O)c1sc(NC(=O)C2CCCCC2C(=O)O)c(C(=O)OC)c1C (stereo not given),·,-0.8,·,·,0.3
O=C(Cn1c(=O)oc2ccccc21)N1CCN(c2ccccc2)CC1,?,21.8,2.53*,?,4.1
CCOC(=O)c1cc2c(=O)n3ccccc3nc2n(Cc2ccco2)c1=NC(=O)c1cccnc1,?,-5.8,4.34*,?,0.3
CC(C)c1cc(C(=O)Nc2cc(Cl)ccc2O)no1,?,-19.3,3.81*,?,-11.8
O=C(NCCN1CCCC1)c1cc(-c2ccncc2)nc2ccc(S(=O)(=O)N3CCOCC3)cc12,0.0,-2.3,1.01,-7.0,-5.3
COC(=O)c1[nH]c(C)c(/C(O)=C2\C(=O)C(=O)N(CCCN3CCOCC3)C2c2ccccn2)c1C (stereo not given),13.5,38.1*,1.02,-42.0,-2.0
COc1ccc2nc(Nc3nc(C)c(C(C)=O)s3)sc2c1,-12.0,5.5,1.16,63.0*,58.8*
Cc1cc2nc(C3CCN(CC4COc5ccccc5O4)CC3)[nH]c2cc1C (stereo not given),0.0,-6.1,1.25,-7.0,-3.6
COc1ccccc1C1/C(=C(/O)c2ccccc2)C(=O)C(=O)N1CC(C)O (stereo not given),-3.0,42.2*,1.01,17.0,-2.8
c1ccc2c(c1)CCN(c1nc3ccccc3n3cnnc13)C2,?,-1.0,1.19,?,4.5
CCNC(=O)c1cc2c(=O)n3cccc(C)c3nc2n1C,?,-2.0,1.45,?,-4.0
CCN(CC)CCN1C(=O)C(=O)/C(=C(/O)c2c(C)[nH]c(C(=O)OC)c2C)C1c1ccccc1 (stereo not given),·,30.5*,·,·,15.7
CCOC(=O)N1CCC(NC(=O)c2cccc3c2C(=O)N(c2ccc(OC)cc2)C3)CC1,-7.0,7.8,1.13,6.0,5.8
COc1cccc(N2CCN(c3ncnc4c3[nH]c3ccc(F)cc34)CC2C)c1 (stereo not given),-36.3,-1.4,1.07,95.0*,4.3
COc1ccc2oc(C(=O)C3CC3)c(NC(=O)CCCN3C(=O)c4ccccc4C3=O)c2c1,6.0,3.3,0.92,17.0,-5.7
COc1ccc2c(C(=O)CN(C)C3CCCCC3)c[nH]c2c1,?,-5.2,6.7*,?,14.6
COc1ccc(-c2cn3cccnc3n2)cc1NC(=O)C1CCCC1,-4.0,2.3,1.07,-4.0,73.5*
Cc1ccc(CNc2nc3ccccc3n3nnnc23)cc1,?,-23.6,?,?,4.2
COc1ccc(/C(O)=C2/C(=O)C(=O)N(Cc3ccco3)C2c2cccs2)cc1 (stereo not given),·,8.2,·,·,-5.6
Cc1[nH]n2c(=O)c3c(nc2c1-c1cccc2ccccc12)CCC3,·,47.6*,·,·,27.8
c1ccc2c(c1)CCCN2c1nc2ccccc2n2cnnc12,?,-5.8,2.64*,?,-5.5

# Bioassay records: PubChem, NMMLSC
